Source: publication PMC7826789 (International Journal of Molecular Sciences, 2021)

Experiments:
Details in all cases: Compound Concentration (nM):1000
[1] = tested on: TXK
[2] = tested on: TYK2(JH1domain-catalytic)
[3] = tested on: TYK2(JH2domain-pseudokinase)
[4] = tested on: TYRO3
[5] = tested on: ULK1
[6] = tested on: ULK2
[7] = tested on: ULK3
[8] = tested on: T1, VEGFR2
T1 construct: gene KDR

[9] = tested on: T2, VPS34
T2 construct: gene PIK3C3

[10] = tested on: VRK2
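Also: KINOMEscan scanMAX binding as percent activity remaining versus control; lower means stronger binding.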

Compound	Percent Control [1] [%]	Percent Control [2] [%]	Percent Control [3] [%]	Percent Control [4] [%]	Percent Control [5] [%]	Percent Control [6] [%]	Percent Control [7] [%]	Percent Control [8] [%]	Percent Control [9] [%]	Percent Control [10] [%]
CN(C)CCNC(=O)Nc1ccc(N(C)c2ccnc(Nc3ccc(CS(C)(=O)=O)cc3)n2)cc1.Cl [GW830900A]	61	35	49	85	94	97	80	21	77	100
CC1=C(C(=O)Nc2ccc3[nH]ncc3c2)C(c2ccc(Cl)c(Cl)c2)CC(=O)N1 (stereo not drawn) [GSK299115A]	100	14	100	89	81	72	87	92	83	72
COc1cccc(-c2c[nH]c3c(N/N=C/c4ccncc4)ncnc23)c1 [GW814408X]	100	19	0.1	100	100	91	68	61	65	100
COc1cc(/C=N/Nc2ncnc3[nH]ncc23)ccc1O [GW578748X]	83	43	0.2	99	48	43	6.1	52	87	100
CCc1ccc(Oc2nccc(-c3c(-c4ccc(F)cc4)ncn3C3CCNCC3)n2)cc1 [SB-242719]	91	100	100	62	92	77	92	100	64	69
COc1ccc(COc2ccc(Cc3cnc(N)nc3N)cc2OC)cc1 [GW632580X]	90	100	100	71	90	90	96	85	67	81
CN(C)c1cc2c(Nc3ccc4c(cnn4Cc4ccccc4)c3)ncnc2cn1 [GW282974X]	89	100	100	100	–	85	91	94	78	81
COc1ccccc1-c1cc(/C=C2\C(=O)Nc3ncc(Br)cc32)cc(Br)c1O [GW442130X]	100	76	100	100	85	100	78	100	77	89
COc1cc2ncnc(Nc3ccc4c(cnn4Cc4ccccc4)c3)c2cc1OC.Cl [GW282449A]	100	100	100	51	74	100	100	79	100	100
COC(=O)Nc1nc2ccc(Oc3ccc(NC(=O)Nc4cc(C(F)(F)F)ccc4F)cc3)cc2s1.Cl [GW693917A]	77	100	100	71	62	84	78	13	76	73
Nc1ncnc2occ(-c3ccc(NC(=O)Nc4cc(C(F)(F)F)ccc4F)cc3)c12 [GW770249X]	100	100	100	100	100	93	100	0.9	100	100
NS(=O)(=O)c1ccc(N/N=C2\C(=O)Nc3ccc(C(=O)NCCc4c[nH]cn4)cc32)cc1 [GW300660X]	100	81	84	100	38	37	65	79	86	100
C/C(Nc1ccc(S(N)(=O)=O)cc1)=C1/C(=O)Nc2ccccc21 [GW335962X]	100	77	100	100	62	52	83	1.2	81	80
O=C1Nc2ccc(C(=O)c3ccco3)cc2C1=Cc1cc(Cl)c(O)c(Cl)c1 [GW406108X]	100	35	41	86	–	71	60	78	11	74
CN1CCN(C(=O)c2ccc(NC(=O)Nc3ccc(N(C)c4ccnc(Nc5ccc(CS(C)(=O)=O)cc5)n4)cc3)cc2)CC1.Cl [GW830263A]	15	4.2	6.5	92	79	78	7.6	1.1	74	93
COc1cc(C=NNc2ncnc3c2cnn3-c2ccccc2)ccc1O [GW513184X]	100	47	8	100	100	100	67	95	100	100
COc1cc2ncn(-c3cc(O[C@H](C)c4ccccc4Cl)c(C(N)=O)s3)c2cc1OC [GSK237701A]	96	45	97	100	92	75	100	33	0.3	80
COc1cc(C)c(N(C)C(=O)CN(C)C)cc1Nc1nc(Nc2cccc(F)c2C(N)=O)c2cc[nH]c2n1 [GSK2219385]	90	100	100	100	72	80	100	100	82	62
COc1cccc(-n2ncc3c(N/N=C/c4ccncc4)ncnc32)c1 [GW784752X]	90	88	11	74	67	69	100	75	100	85
Cc1cc(O)cc(C)c1/C=C/c1cncc(C(N)=O)c1 [GW435821X]	100	100	90	100	100	97	98	87	100	100
